High-throughput results (PubChem)
Sampled rows, rich in hits. Any-hit rate of the full collection: about 2.6%.
TCR activator – T cell receptor activation | primary human leukocytes, anti-CD3, IL-2 HTRF, 48 h | Potency, µM (top dose mostly 9.22 µM), for the others: at the highest dose activation of IL-2 secretion, most hits filed as activators | 330,000 tested, under 10 active; further: % of control where 0% means no effect
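1) Mix primary human leukocytes, a-CD3 beads and compound. 2) Incubate 48 hr. 3) Add HTRF IL-2 reagents (a-IL-2-K, a-IL-2-d2).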
Nrf2 ARE act – activators of Nrf2 (ARE) signaling; AREc32 ARE-luciferase reporter (MCF7-derived line), luminescence, 24 h; AID 624171; Potency, µM (highest dose often 46.1 µM), for the others: at the top dose activation, actives largely listed as activators; 410,000 compounds, 0.31% hits; further: potency means the concentration at half of the fitted maximal effect; % of control where 0% means no effect; nearly all actives have a fitted effect of over 65% in size
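Luminescent ARE reporter assay in AREc32_Fluc cells: overnight plating at 37 deg C, 24 hr compound incubation, Steady-Glo added, 30 min RT before reading.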
A-T KAP1 phos – potential ataxia-telangiectasia treatment | AID 485349 | 320,000 compounds, 0.19% hits | F2112 A-T fibroblasts, KAP-1 phosphorylation AlphaLISA; neocarzinostatin DNA damage 30 min before lysis | Potency, µM (series often up to 57.5 µM), inactives show top-dose activation, usual class: activators; further: potency means the concentration at half of the fitted maximal effect; % of control where 0% means no effect; nearly all actives have a fitted effect of over 45% in size
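hTERT-immortalized A-T patient fibroblasts (F2112), 500 cells/well in OPTI-MEM, 1% FBS, got compounds for 60 min, then NCS for 30 min at 37C. Lysates were then assayed for phospho-KAP-1 by AlphaLISA (anti-pKAP1 donor, anti-KAP1 acceptor beads), 6 hr at 25C.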
Nrf2 block – blocks Nrf2 signaling. A549 ARE-Fluc reporter, luciferase luminescence, 18-24 h. Potency, µM (titrated, usually from 46 µM), without a hit: top-dose activity change, negative = inhibition, usual class: inhibitors. 360,000 compounds, 2.1% hits. AID 504444; further: potency means the concentration at half of the fitted maximal effect; on the % scale 0 is the no-effect control and ±100 the full control effect; nearly all actives have a fitted effect of over 60% in size
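Nrf2 activity is the BugLite luminescence, read 15 min after reagent at room temperature, following CellTiter-Fluor cytotoxicity readout (30 min, 37C). Compound titrations were applied for 18-24 h to 5000 A549 ARE_Fluc cells/well in 5% FBS OPTI-MEM.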
CCT chaperon mod – cytosolic chaperonin activity modulation | purified chaperonin ATPase assay, HTRF ADP detection, 30 min | activity change, % (no concentration beside the values), hits read low | 360,000 compounds, 0.3% hits | AID 651819; in the data active means activity change below about -30%; further: on the % scale 0 is the no-effect control and ±100 the full control effect
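We incubate TRiC, 40 or 20 nM final, with library compounds at 76 uM and 10 uM ATP for 30 min at 37 °C. ADP formed is detected with Transcreener HTRF reagents after 30 min at room temperature.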
A549 tox – A549 cytotoxicity, counter-screen for Nrf2 inhibitors; Potency, µM (top dose mostly 46 µM), without a hit: at the top dose activity change, negative = cytotoxicity, usual class: inhibitors; 390,000 compounds, 0.16% hits; A549 ARE-Fluc cells, CellTiter-Fluor viability, 18-24 h; further: potency means the concentration at half of the fitted maximal effect; on the % scale 0 is the no-effect control and ±100 the full control effect
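A549 ARE_Fluc cells in 5% FBS OPTI-MEM were exposed to compounds in concentration-response for 18-24 h at 37 deg C. Viability was read by CellTiter-Fluor fluorescence (Ex 405/Em 525) after 30 min, before the luciferase read.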
* = called active by the depositor; ? = inconclusive; · = no result given; [ ] = dose if it differs, or a comment. Unless noted, the call rests on the fitted dose curve; in most records, active means well fitted curve in the direction sought with a large enough effect; inconclusive means small, poorly fitted or top-dose-only effect, or another doubt; inactive means no such curve, though single readings can be large; an effect the other way counts as inactive or inconclusive.

SMILES	TCR activator	Nrf2 ARE act	A-T KAP1 phos	Nrf2 block	CCT chaperon mod	A549 tox
O=C(CSc1nnc2[nH]c(=O)cc(-c3ccccc3)n12)Nc1ccc(F)cc1F	·	9%	·	·	·	3%
O=C(Nc1nc2ccccc2s1)c1ccc([N+](=O)[O-])o1	-2%	3.5µM*	-6%	?	-6	-5%
CC(C)C(C(=O)N1CCN(C(=O)OC(C)(C)C)CC1)n1cc(-c2cn([C@@H](C)C(=O)N3CCN(C(=O)OC(C)(C)C)CC3)nn2)nn1 (stereo not given in full)	·	·	-19%	·	·	·
Brc1cc(Cc2nnc(-c3ccccc3)o2)c(Br)s1	-1%	8.9µM*	29%	?	-2	-4%
CCN(CC)S(=O)(=O)c1cccc(C(=O)Nc2nc3cc4c(cc3s2)OCCO4)c1	6%	0%	1%	15µM*	-5	?
N=c1c2c(ccn1CCCc1ccccc1)Oc1ccc3ccccc3c1C2c1ccccc1 (stereo not given)	·	·	·	15µM*	·	15µM*
Cc1ccc(C)c(NC(=O)CN2C(=O)CCc3ccccc32)c1	·	1%	·	19%	·	-4%
CC(=O)Nc1ccc(S(=O)(=O)N2CCN(c3cc4c(cc3[N+](=O)[O-])n(C)c(=O)n4C)CC2)cc1	·	4%	4%	16µM*	-3	4%
O=C(N/N=C/c1cccc(Oc2ccccc2)c1)c1cccc(O)c1	-6%	0%	2%	13%	-2	-5%
CC1CCN(C(=O)c2cc(-c3ccccc3O)on2)CC1	-6%	0%	-1%	?	-1	11%
COc1ccc(NC(=O)CSC2=Nc3ccccc3C3=NC(CC(=O)NCc4ccco4)C(=O)N23)cc1 (stereo not given)	·	0%	·	·	·	-1%
COCc1nnc(NC(=O)c2cc(Cl)ccc2OC)s1	-1%	13µM*	8%	27%	2	·
O=C(c1ccccc1O)N(Cc1ccco1)Cc1ccco1	·	·	·	12%	·	3%
O=C(O)c1ccccc1C(c1ccc(O)cc1)c1ccc(O)cc1	4%	0%	-10%	6%	0	-5%
Cc1cccc(NC(=S)/N=C(\N)Nc2nc(C)c3ccc(C)cc3n2)c1	-6%	4%	0%	15µM*	0	?
CCN(C(=O)COC(=O)/C(=C/c1ccccc1)n1nnnc1C)C1CCCCC1	-1%	26%	8%	?	-88*	-10%
O=C(/C=C/c1ccco1)NCC1COc2ccccc2O1 (stereo not given)	4%	?	25µM*	28%	-2	-1%
Cn1c(/C=C/c2ccc(Cl)cc2Cl)c([N+](=O)[O-])c(=O)n(C)c1=O	-14%	?	-4%	26µM*	-2	?
N#Cc1cc(C(=O)c2cc(F)ccc2O)cn(-c2nccs2)c1=O	-1%[46.1 µM]	8%	0%	17%	-1	3%
COc1cccc(C2c3c(ncn(-c4cccc(OC)c4)c3=N)Oc3ccc4ccccc4c32)c1 (stereo not given)	·	·	·	-2%	·	-12%
COC(=O)c1ccc(NC(=O)CCNS(=O)(=O)c2cccc3nsnc23)cc1	·	0%	·	-9%[9.27 µM]	·	1%
O=C(Nc1nc(=O)c2ccccc2s1)c1ccccc1	-4%	2µM*	2%	?	-1	-2%
Cc1ccc(C(=O)CSC2=C(C#N)C(c3ccco3)C3=C(CCCC3=O)N2)cc1 (stereo not given)	0%	16%	-1%	?	1	?
COc1ccc(-c2nc(C)c(CCNC(=O)c3c(F)cccc3F)s2)cc1	·	6%	·	·	·	-2%
Cc1nc(N2CCN(Cc3ccc4c(c3)OCO4)CC2)nc2c1C(=O)CC(c1ccco1)C2 (stereo not given)	0%	3%	-1%	12µM*	-2	-12%
SMILES	TCR activator	Nrf2 ARE act	A-T KAP1 phos	Nrf2 block	CCT chaperon mod	A549 tox
COCCn1c(-c2ccc(OC(F)(F)C(F)C(F)(F)F)cc2)nc2c1c(=O)[nH]c(=O)n2CC(C)C (stereo not given)	-2%	11%	·	18µM*	-4	-8%
COCCNC(=O)/C(C#N)=C1\N=C(N)c2ccccc21	-8%[46.1 µM]	0%	1%	-13%	-4	-17%
CC1(C(=O)N2CCN(c3ccc([N+](=O)[O-])cc3)CC2)CC1(Cl)Cl (stereo not given)	·	3%	-9%	18µM*	2	-25%
COc1ccc(-n2c(=O)c3c4c(sc3n(CC(=O)N3CCCCC3C)c2=O)CCC4)c(OC)c1 (stereo not given)	·	0%	·	-4%	·	-7%
CCOc1ccccc1OCCn1nnc2ccccc21	·	3%	·	-8%	-2	-6%
COc1cccc(C(=O)Nc2ccc3c(c2)CCCN3C(=O)c2cccs2)c1OC	7%	4%	-1%	21µM*	3	-11%
CN(Cc1nccs1)c1ncnc2ccc(-c3ccc4c(c3)OCO4)cc12	·	·	·	-16%	·	1%
CC(C)c1ccc(NC(=O)c2cc(S(=O)(=O)N(C)C3CCCCC3)ccc2F)cc1	·	-1%	·	·	·	12%
CCOc1ccc(NC(=O)Cn2cc(C(=O)c3ccccc3)c(=O)c3cc4c(cc32)OCCO4)cc1	·	0%	·	-11%	·	2%
C=CCOC(=O)c1[nH]c2c(c1C)C(=O)CC(c1cc(OC)c(OC)c(OC)c1)C2 (stereo not given)	1%[46.1 µM]	3%	2%	10µM*	0	-30%
Cc1cccc(N2CCN(C(=O)Cn3ccc4ccccc4c3=O)CC2)c1C	-7%	0%	-8%	18µM*	-4	-5%
Cc1cccc(OCCSc2nc3ccc(NC(=O)c4cccs4)cc3s2)c1	·	1%	·	23µM*	·	1%
Cc1ccc(Oc2coc3cc(O)ccc3c2=O)cc1	6%	-1%	-14%	9.2µM*	-2	1%
Cc1cc(NC(=O)CS(=O)(=O)c2cn(Cc3ccc(F)cc3)c3ccccc23)no1	0%	5%	13%	21µM*	-2	-9%
COc1cccc(NC(=O)C2CCN(S(=O)(=O)c3ccc4c(c3)CC(C)N4C(C)=O)CC2)c1 (stereo not given)	5%	0%	4%	?	-1	-4%
COc1cccc(C(=O)Nc2c(C)n[nH]c2C)c1	5%	0%	9%	-10%	-75*	0%
O=C(c1ccc(S(=O)(=O)N2CCCCCC2)cc1)N1CCCC(C(F)(F)F)C1 (stereo not given)	-2%	0%	1%	-9%	1	-3%
S=C(NCC1CCCO1)N1CCN(c2nc(-c3ccc(Cl)cc3)cs2)CC1 (stereo not given)	5%	5%	9%	16µM*	-2	?
